What was measured:
Assay type in all cases: functional
[1] = target: Solute carrier family 2, facilitated glucose transporter member 1 (Homo sapiens) (UniProt P11166); test: ST_JUDE_LEISH: Cytotoxicity at 2uM final concentration against transgenic Leishmania Mexicana promastigotes LmGLUT1 that are glucose transport deficient and complemented with the human glucose transporter GLUT1. Activity is measured by DNA content using SYBR green in vitro
[2] = target: Hexose transporter 1 (Plasmodium falciparum) (UniProt O97467); test: ST_JUDE_LEISH: Cytotoxicity at 2uM final concentration against transgenic Leishmania Mexicana promastigotes LmPfHT that are glucose transport deficient and complemented with the Plasmodium falciparum hexose transporter. Activity is measured by DNA content using SYBR green in vitro
[3] = target: Glucose transporter (Leishmania mexicana) (UniProt O61059); test: ST_JUDE_LEISH: Cytotoxicity at 2uM final concentration against transgenic Leishmania Mexicana promastigotes LmGT2 that are glucose transport deficient and complemented with the L. Mexicana glucose transporter 2. Activity is measured by DNA content using SYBR green in vitro

Sequence of Solute carrier family 2, facilitated glucose transporter member 1 (Homo sapiens) (P11166 whole entry): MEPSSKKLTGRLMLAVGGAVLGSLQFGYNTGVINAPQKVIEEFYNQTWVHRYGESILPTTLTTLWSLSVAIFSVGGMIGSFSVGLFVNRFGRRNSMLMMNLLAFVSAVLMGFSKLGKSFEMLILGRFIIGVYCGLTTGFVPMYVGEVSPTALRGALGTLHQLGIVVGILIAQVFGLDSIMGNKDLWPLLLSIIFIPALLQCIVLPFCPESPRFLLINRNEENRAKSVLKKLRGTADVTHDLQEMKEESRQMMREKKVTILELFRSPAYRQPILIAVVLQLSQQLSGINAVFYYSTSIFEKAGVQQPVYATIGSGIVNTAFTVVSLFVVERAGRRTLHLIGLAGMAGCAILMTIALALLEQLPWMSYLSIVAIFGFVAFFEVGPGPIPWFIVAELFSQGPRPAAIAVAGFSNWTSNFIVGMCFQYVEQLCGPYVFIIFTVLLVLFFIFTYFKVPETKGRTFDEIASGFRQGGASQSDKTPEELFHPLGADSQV

| SMILES | inhibition [1] [%] | inhibition [2] [%] | inhibition [3] [%] |
| --- | --- | --- | --- |
| CC1CN(Cc2ccc(-c3cccc(-c4nc5cc(F)ccc5[nH]4)c3)cc2)CC(C)O1 (stereo not given) | 1.55 | 7.65 | 2.46 |
| O=C(/C=C/c1ccc(Cl)c(Cl)c1)NCCCCCN1CCN(C(=O)Nc2ccc(OC(F)F)cc2)CC1 | 2.15 | 1.76 | -2.1 |
| Oc1ccc(CCNc2nc(NCCCOc3ccccc3-c3cccnc3)nc(N3CCNCC3)n2)cc1 | 5.04 | 7.86 | 5.99 |
| O=S(=O)(c1cc(Cl)sc1Cl)N(CCC(O)(C(F)(F)F)C(F)(F)F)Cc1cccc(O)c1 | 0.79 | 0.45 | 2.62 |
| COc1cc2nc(N3CCC(CNC(=O)c4ccc(-c5ccccc5)cc4)CC3)nc(N)c2cc1OC | 1.43 | 1.28 | 0.24 |
| Cc1ccc(Nc2nc3cc(N(C)c4ccnc(Nc5cccc(CS(C)(=O)=O)c5)n4)ccc3o2)cc1 | 5.07 | 4.21 | 4.65 |
| Cc1ccc(C(=O)c2oc3ccc4c(C)cc(=O)oc4c3c2C)cc1 | -0.73 | -0.13 | 0.22 |
| Cc1nc(C)c(-c2ccc(Oc3ccc(Cl)c(Cl)c3)cc2)c(O)c1Cl | 1.91 | 1.63 | 2.1 |
| CCOc1cc(-c2nnc3[nH]c(=O)n(C)c(=O)c3n2)ccc1OC(C)C | 2.56 | 2.55 | -1.04 |
| O=C(N[C@@H](Cc1ccccc1)[C@H](O)CNCCC(F)(F)F)c1cccc(CCC2CC2)c1 | 0.82 | 1.82 | 2.39 |
| O=C(Nc1ccc(N2CCN(c3ncccc3C(F)(F)F)CC2)nc1)c1cccs1 | 2.6 | 3.03 | 0.38 |
| Cc1c(C(=O)C2CC2CN2CCC(N3CCCC3)CC2)sc2ccccc12 (stereo not given) | 7.33 | 11.8 | 5.26 |
| COc1cc(C(=O)N2CCOC(CCN3CCc4c(c5ccccc5n4C)C3)(c3ccc(Cl)c(Cl)c3)C2)cc(OC)c1OC (stereo not given) | -0.35 | 0 | -1.26 |
| CC(C)CNCc1ccc(-c2ccc(CN(CCCN3CCN(C)CC3)C(=O)CCC3CCCC3)cc2)cc1 | 55.1 | 52 | 3.97 |
| COc1cccc2c(NN=Cc3cccc(Cl)c3)ccnc12 | 0.32 | -3.77 | 1.77 |
| CC(=O)Oc1cc(C)ccc1C1CCN(CCCCNC(=O)c2ccc(-c3ccc(C(F)(F)F)cc3)cc2)CC1 | 1.9 | 2.04 | 1.11 |
| Cc1cc(Nc2ccncc2)n2nc(C)c(-c3ccc(Cl)cc3)c2n1 | 11.6 | 9.35 | 8.71 |
| COc1cc(C(=O)NC2CCN(Cc3ccccc3)CC2)ccc1-c1cc2cc(Cl)c(Cl)cc2[nH]1 | 3.35 | 4.32 | 2 |
| COc1ccc(-c2nonc2NC(=O)c2ccc(C(C)(C)C)cc2)cc1OC | -0.32 | 0.21 | -0.16 |
| CCCc1ccc(S(=O)(=O)Nc2ccc3c(c2)CCC3)cc1 | 1.93 | 4.05 | 3.52 |
| CC(C)[C@H](NCC(=O)c1ccccc1)C(=O)O | -0.14 | 0.65 | -0.17 |
| OC1=C2C(=Nc3ccccc3SC2c2cccs2)c2ccccc21 (stereo not given) | 12.2 | 10.8 | 1.64 |
| CNC(=O)NC1=NC(C)(C)N(OCc2ccc(Cl)c(Cl)c2)C(NC(=O)NC)=N1 | 1.27 | 0.11 | 0.39 |
| COc1cccc2c1CCN(CCN1CCC(NC(=O)c3ccc(-c4cccc(Cl)c4Cl)cc3)CC1)C2 | 6.67 | 6.1 | 5.27 |
| COc1ccccc1C1CCN(C2CCC(NC(=O)c3cc4ccccc4[nH]3)CC2)CC1 (stereo not given) | -0.02 | -0.24 | 2.29 |

| SMILES | inhibition [1] [%] | inhibition [2] [%] | inhibition [3] [%] |
| --- | --- | --- | --- |
| COc1cccc(-c2cc(C(=O)Nc3ccc4[nH]c(-c5ccccc5)nc4c3)[nH]n2)c1 | 4.77 | 3.14 | 1.09 |
| Cc1cc(=NN=Cc2ccccc2F)c2cccc(C)c2[nH]1 | 3.9 | 5.38 | 0.4 |
| Cc1cnn(-c2cccc(C(=O)NC3CCC(CCN4CCc5ccc(C#N)cc5CC4)CC3)c2)c1 (stereo not given) | 1.35 | 6.24 | -0.22 |
| O=C(Nc1ccc(C(=O)Nc2cccc(C3=NCCN3)c2)cc1)Nc1ccc(C2=NCCN2)cc1 | -1.17 | 0.34 | -0.6 |
| O=C(Nc1ccc(C(=O)Oc2ccc(-c3ccccc3)cc2)cc1)N[C@@H](Cc1ccc(O)cc1)C(=O)NC1CCN(Cc2ccc(O)cc2)C1 (stereo not given in full) | 2.56 | 2.9 | 4.33 |
| CNC(=O)c1ccc2nc(C3CC3)n(CC3CCN(S(=O)(=O)c4cccc(Cl)c4)CC3)c2c1 | 1.69 | 1.44 | 2.49 |
| N#Cc1cncc(-c2nc3c(N4CCC(Cc5ccccc5)CC4)cccc3n2CCNCc2ccccc2)c1 | 5.27 | 4.45 | 6.16 |
| O=S(=O)(Nc1cccc(CCN2CCC(N3CCCCC3)CC2)c1)c1ccc(Oc2ccccc2)cc1 | 4.33 | 4.71 | 2.69 |
| CC(=O)c1c[nH]c2ccc(/C=C/C(=O)NC3CCC(CCN4CCc5ccc(C#N)cc5CC4)CC3)cc12 (stereo not given) | 19.5 | 14.9 | 18.9 |
| O=C(c1ccc(Cl)cc1)C1CCN(CCCOc2ccc3c(c2)CCNCC3)CC1 | 1.04 | 4.76 | 0.17 |
| CC(C)(C)OC(=O)NCc1ccc(Nc2nnc(-c3cccc(C(=O)NCCC(c4ccccc4)c4ccccc4)c3)o2)cc1 | 8.74 | 10.6 | 7.8 |
| C=CCc1cccc(C)c1OCCCON1C(=N)N=C(N)NC1(C)C | 1.09 | 2.76 | 1.9 |
| COc1cc2nc(N3CCN(c4cc(C)ccc4C)CC3)nc(N)c2cc1OC | 1.13 | 0.08 | 0.51 |
| CC(=O)c1cccc(NC(=O)NC2CCN(CCCCCNC(=O)/C=C/c3ccc(Cl)c(Cl)c3)CC2)c1 | 1.56 | 2.6 | 5.52 |
| CC(=O)Nc1cccc(C(=O)Nc2ccc(-c3cccc(-c4nc5cc(F)ccc5[nH]4)c3)cc2)c1 | 4.65 | 4.15 | 5.47 |
| N#Cc1ccc2c(c1)CN(CCC1CCC(NC(=O)c3cc4ccccc4cc3N)CC1)CC2 (stereo not given) | 5.84 | 5.45 | 3.13 |
| CC(=O)c1nccc(C)c1N | 2.66 | 1.53 | 2.57 |
| COc1cccc(Nc2nc(Nc3cccc(C#N)c3)cc(-c3ccncc3)n2)c1 | 3.83 | 4.95 | 1.57 |
| COc1nc2c(N3CCN(CCNCc4ccc5c(n4)NC(=O)CS5)CC3)ccnc2cc1F | 0.45 | -0.85 | 0.49 |
| O=C(NC1CC1)c1cnc(N2CCC(Oc3ccc(Cl)cc3)CC2)c(Cl)c1 | 5.36 | 2.7 | 0.49 |
| Nc1c(Cl)cc(C(O)CNCCCCCCOCCc2ccc(O)cc2)cc1Cl (stereo not given) | -0.61 | -1.55 | -2.56 |
| O=C(Nc1ccc(-c2nc3ccccc3[nH]2)cc1)c1cccc(S(=O)(=O)N2CCOCC2)c1 | 4.9 | 5.13 | 4.05 |
| O=C(NC1CCCCC1)C1CCCN(C(=O)c2ccc(O)c(-c3ccc(Cl)c(Cl)c3)c2)C1 (stereo not given) | 0.15 | 1.83 | -0.03 |
| Cc1nc(C)c(-c2ccc(C(F)(F)F)cc2)c(O)c1Br | 2.72 | 1.79 | 0.77 |
| Cc1ccc(NS(=O)(=O)c2cccs2)cc1-c1cccc(C(=O)Nc2ccc(F)cc2)c1 | 2 | 3.65 | 1.16 |

From ChEMBL document CHEMBL3433997, “St. Jude Leishmania screening dataset” (2016)
